Laboratory results reported in publication PMC11062922 (Nature Chemical Biology, 2023).
Read-outs that look alike come from different tables or passages of the source.

Experiments:
MARK3 = settings: read-out: apparent Kd, n = 1
MARK4 = settings: read-out: apparent Kd, n = 1
[1] = compound concentrations:100 nM and 1000 nM (sheet 'Lestaurtinib' of Supplementary Table 1),run:Lestaurtinib_02473_R3,Plate:MR010
[2] = compound concentrations:100 nM and 1000 nM (sheet 'Lestaurtinib' of Supplementary Table 1),run:Lestaurtinib_02482_R2,Plate:MR011
[3] = compound concentrations:100 nM and 1000 nM (sheet 'Lestaurtinib' of Supplementary Table 1),run:Lestaurtinib_02482_R3,Plate:MR011
[4] = compound concentrations:100 nM and 1000 nM (sheet 'Lestaurtinib' of Supplementary Table 1),run:Lestaurtinib_02487_R1,Plate:MR012
[5] = compound concentrations:100 nM and 1000 nM (sheet 'Lestaurtinib' of Supplementary Table 1),run:Lestaurtinib_02487_R2,Plate:MR012
[6] = compound concentrations:100 nM and 1000 nM (sheet 'Lestaurtinib' of Supplementary Table 1),run:Lestaurtinib_02496_R2,Plate:MR013
[7] = compound concentrations:100 nM and 1000 nM (sheet 'Lestaurtinib' of Supplementary Table 1),run:Lestaurtinib_02496_R3,Plate:MR013
[8] = compound concentrations:100 nM and 1000 nM (sheet 'Lestaurtinib' of Supplementary Table 1),run:Lestaurtinib_02566_R1,Plate:MR014
[9] = compound concentrations:100 nM and 1000 nM (sheet 'Lestaurtinib' of Supplementary Table 1),run:Lestaurtinib_02572_R1,Plate:MR015
[10] = compound concentrations:100 nM and 1000 nM (sheet 'Lestaurtinib' of Supplementary Table 1),run:Lestaurtinib_02577_R1,Plate:MR016
[11] = compound concentrations:100 nM and 1000 nM (sheet 'Lestaurtinib' of Supplementary Table 1),run:Lestaurtinib_02577_R3,Plate:MR016
[12] = compound concentrations:100 nM and 1000 nM (sheet 'Lestaurtinib' of Supplementary Table 1),run:Lestaurtinib_02584_R3,Plate:MR017
[13] = compound concentrations:100 nM and 1000 nM (sheet 'Lestaurtinib' of Supplementary Table 1),run:Lestaurtinib_02606_R3,Plate:MR019
[14] = compound concentrations:100 nM and 1000 nM (sheet 'Lestaurtinib' of Supplementary Table 1),run:Lestaurtinib_02624_R2,Plate:MR020

Substance: Lestaurtinib
- potency estimated from few doses (MARK3; compound concentrations:100 nM and 1000 nM (sheet 'Lestaurtinib' of Supplementary Table 1),run:Lestaurtinib_02443_R3,Plate:MR009): 217 nM
- potency estimated from few doses (MARK3; [1]): 98.5 nM
- potency estimated from few doses (MARK3; [2]): 158 nM
- potency estimated from few doses (MARK3; [3]): 140 nM
- potency estimated from few doses (MARK3; [4]): 153 nM
- potency estimated from few doses (MARK3; [5]): 200 nM
- potency estimated from few doses (MARK3; compound concentrations:100 nM and 1000 nM (sheet 'Lestaurtinib' of Supplementary Table 1),run:Lestaurtinib_02487_R3,Plate:MR012): 172 nM
- potency estimated from few doses (MARK3; [6]): 153 nM
- potency estimated from few doses (MARK3; [7]): 146 nM
- potency estimated from few doses (MARK3; [8]): 140 nM
- potency estimated from few doses (MARK3; [9]): 140 nM
- potency estimated from few doses (MARK3; compound concentrations:100 nM and 1000 nM (sheet 'Lestaurtinib' of Supplementary Table 1),run:Lestaurtinib_02572_R2,Plate:MR015): 162 nM
- potency estimated from few doses (MARK3; [10]): 158 nM
- potency estimated from few doses (MARK3; compound concentrations:100 nM and 1000 nM (sheet 'Lestaurtinib' of Supplementary Table 1),run:Lestaurtinib_02577_R2,Plate:MR016): 224 nM
- potency estimated from few doses (MARK3; [11]): 259 nM
- potency estimated from few doses (MARK3; [12]): 211 nM
- potency estimated from few doses (MARK3; compound concentrations:100 nM and 1000 nM (sheet 'Lestaurtinib' of Supplementary Table 1),run:Lestaurtinib_02601_R2,Plate:MR018): 184 nM
- potency estimated from few doses (MARK3; compound concentrations:100 nM and 1000 nM (sheet 'Lestaurtinib' of Supplementary Table 1),run:Lestaurtinib_02606_R2,Plate:MR019): 131 nM
- potency estimated from few doses (MARK3; [13]): 162 nM
- potency estimated from few doses (MARK3; compound concentrations:100 nM and 1000 nM (sheet 'Lestaurtinib' of Supplementary Table 1),run:Lestaurtinib_02624_R1,Plate:MR020): 146 nM
- potency estimated from few doses (MARK3; [14]): 143 nM
- potency estimated from few doses (MARK3; compound concentrations:100 nM and 1000 nM (sheet 'Lestaurtinib' of Supplementary Table 1),run:Lestaurtinib_02724_R1,Plate:MR021): 157 nM
- potency estimated from few doses (MARK3; compound concentrations:100 nM and 1000 nM (sheet 'Lestaurtinib' of Supplementary Table 1),run:Lestaurtinib_02724_R2,Plate:MR021): 180 nM
- potency estimated from few doses (MARK3; compound concentrations:100 nM and 1000 nM (sheet 'Lestaurtinib' of Supplementary Table 1),run:Lestaurtinib_02724_R3,Plate:MR021): 163 nM
- potency estimated from few doses (MARK3; compound concentrations:100 nM and 1000 nM (sheet 'Lestaurtinib' of Supplementary Table 1),run:Lestaurtinib_02752_R3,Plate:MR025): 189 nM
- potency estimated from few doses (MARK3; compound concentrations:100 nM and 1000 nM (sheet 'Lestaurtinib' of Supplementary Table 1),run:Lestaurtinib_02765_R3,Plate:MR026): 143 nM
- potency estimated from few doses (MARK3; compound concentrations:100 nM and 1000 nM (sheet 'Lestaurtinib' of Supplementary Table 1),run:Lestaurtinib_02766_R3,Plate:MR027): 137 nM
- potency estimated from few doses (MARK3; compound concentrations:100 nM and 1000 nM (sheet 'Lestaurtinib' of Supplementary Table 1),run:Lestaurtinib_02768_R3,Plate:MR028): 136 nM
- potency estimated from few doses (MARK3; compound concentrations:100 nM and 1000 nM (sheet 'Lestaurtinib' of Supplementary Table 1),run:Lestaurtinib_02795_R1,Plate:MR022): 154 nM
- potency estimated from few doses (MARK3; compound concentrations:100 nM and 1000 nM (sheet 'Lestaurtinib' of Supplementary Table 1),run:Lestaurtinib_02795_R2,Plate:MR022): 141 nM
- potency estimated from few doses (MARK3; compound concentrations:100 nM and 1000 nM (sheet 'Lestaurtinib' of Supplementary Table 1),run:Lestaurtinib_02795_R3,Plate:MR022): 268 nM
- potency estimated from few doses (MARK3; compound concentrations:100 nM and 1000 nM (sheet 'Lestaurtinib' of Supplementary Table 1),run:Lestaurtinib_02896_R1,Plate:MR030): 142 nM
- potency estimated from few doses (MARK3; compound concentrations:100 nM and 1000 nM (sheet 'Lestaurtinib' of Supplementary Table 1),run:Lestaurtinib_02896_R3,Plate:MR030): 159 nM
- potency estimated from few doses (MARK3; compound concentrations:100 nM and 1000 nM (sheet 'Lestaurtinib' of Supplementary Table 1),run:Lestaurtinib_03172_R1,Plate:MR031): 161 nM
- potency estimated from few doses (MARK3; compound concentrations:100 nM and 1000 nM (sheet 'Lestaurtinib' of Supplementary Table 1),run:Lestaurtinib_03172_R2,Plate:MR031): 207 nM
- potency estimated from few doses (MARK3; compound concentrations:100 nM and 1000 nM (sheet 'Lestaurtinib' of Supplementary Table 1),run:Lestaurtinib_03172_R3,Plate:MR031): 146 nM
- potency estimated from few doses (MARK3; compound concentrations:100 nM and 1000 nM (sheet 'Lestaurtinib' of Supplementary Table 1),run:Lestaurtinib_03260_R1,Plate:MR033): 381 nM
- potency estimated from few doses (MARK3; compound concentrations:100 nM and 1000 nM (sheet 'Lestaurtinib' of Supplementary Table 1),run:Lestaurtinib_03260_R2,Plate:MR033): 379 nM
- potency estimated from few doses (MARK3; compound concentrations:100 nM and 1000 nM (sheet 'Lestaurtinib' of Supplementary Table 1),run:Lestaurtinib_03260_R3,Plate:MR033): 184 nM
- potency estimated from few doses (MARK4; compound concentrations:100 nM and 1000 nM (sheet 'Lestaurtinib' of Supplementary Table 1),run:Lestaurtinib_02339_R2,Plate:MR001): 165 nM
- potency estimated from few doses (MARK4; compound concentrations:100 nM and 1000 nM (sheet 'Lestaurtinib' of Supplementary Table 1),run:Lestaurtinib_02339_R3,Plate:MR001): 385 nM
- potency estimated from few doses (MARK4; compound concentrations:100 nM and 1000 nM (sheet 'Lestaurtinib' of Supplementary Table 1),run:Lestaurtinib_02364_R1,Plate:MR002): 73 nM
- potency estimated from few doses (MARK4; compound concentrations:100 nM and 1000 nM (sheet 'Lestaurtinib' of Supplementary Table 1),run:Lestaurtinib_02367_R2,Plate:MR003): 79.7 nM
- potency estimated from few doses (MARK4; compound concentrations:100 nM and 1000 nM (sheet 'Lestaurtinib' of Supplementary Table 1),run:Lestaurtinib_02367_R3,Plate:MR003): 85.1 nM
- potency estimated from few doses (MARK4; compound concentrations:100 nM and 1000 nM (sheet 'Lestaurtinib' of Supplementary Table 1),run:Lestaurtinib_02381_R3,Plate:MR004): 209 nM
- potency estimated from few doses (MARK4; compound concentrations:100 nM and 1000 nM (sheet 'Lestaurtinib' of Supplementary Table 1),run:Lestaurtinib_02422_R1,Plate:MR006): 74.8 nM
- potency estimated from few doses (MARK4; compound concentrations:100 nM and 1000 nM (sheet 'Lestaurtinib' of Supplementary Table 1),run:Lestaurtinib_02422_R3,Plate:MR006): 86.4 nM
- potency estimated from few doses (MARK4; compound concentrations:100 nM and 1000 nM (sheet 'Lestaurtinib' of Supplementary Table 1),run:Lestaurtinib_02437_R1,Plate:MR007): 974 nM
- potency estimated from few doses (MARK4; compound concentrations:100 nM and 1000 nM (sheet 'Lestaurtinib' of Supplementary Table 1),run:Lestaurtinib_02438_R3,Plate:MR008): 83.1 nM
- potency estimated from few doses (MARK4; compound concentrations:100 nM and 1000 nM (sheet 'Lestaurtinib' of Supplementary Table 1),run:Lestaurtinib_02443_R2,Plate:MR009): 93.4 nM
- potency estimated from few doses (MARK4; compound concentrations:100 nM and 1000 nM (sheet 'Lestaurtinib' of Supplementary Table 1),run:Lestaurtinib_02473_R1,Plate:MR010): 84.5 nM
- potency estimated from few doses (MARK4; [1]): 59.7 nM
- potency estimated from few doses (MARK4; [2]): 86.4 nM
- potency estimated from few doses (MARK4; [3]): 83.9 nM
- potency estimated from few doses (MARK4; [4]): 703 nM
- potency estimated from few doses (MARK4; [5]): 162 nM
- potency estimated from few doses (MARK4; [6]): 83.9 nM
- potency estimated from few doses (MARK4; [7]): 668 nM
- potency estimated from few doses (MARK4; [8]): 708 nM
- potency estimated from few doses (MARK4; compound concentrations:100 nM and 1000 nM (sheet 'Lestaurtinib' of Supplementary Table 1),run:Lestaurtinib_02566_R2,Plate:MR014): 36.8 nM
- potency estimated from few doses (MARK4; compound concentrations:100 nM and 1000 nM (sheet 'Lestaurtinib' of Supplementary Table 1),run:Lestaurtinib_02566_R3,Plate:MR014): 497 nM
- potency estimated from few doses (MARK4; [9]): 115 nM
- potency estimated from few doses (MARK4; [10]): 141 nM
- potency estimated from few doses (MARK4; [11]): 199 nM
- potency estimated from few doses (MARK4; compound concentrations:100 nM and 1000 nM (sheet 'Lestaurtinib' of Supplementary Table 1),run:Lestaurtinib_02584_R1,Plate:MR017): 85.5 nM
- potency estimated from few doses (MARK4; compound concentrations:100 nM and 1000 nM (sheet 'Lestaurtinib' of Supplementary Table 1),run:Lestaurtinib_02584_R2,Plate:MR017): 74.7 nM
- potency estimated from few doses (MARK4; [12]): 80.1 nM
- potency estimated from few doses (MARK4; compound concentrations:100 nM and 1000 nM (sheet 'Lestaurtinib' of Supplementary Table 1),run:Lestaurtinib_02601_R1,Plate:MR018): 90.9 nM
- potency estimated from few doses (MARK4; compound concentrations:100 nM and 1000 nM (sheet 'Lestaurtinib' of Supplementary Table 1),run:Lestaurtinib_02601_R3,Plate:MR018): 93.4 nM
- potency estimated from few doses (MARK4; [13]): 115 nM
- potency estimated from few doses (MARK4; [14]): 84.3 nM
- potency estimated from few doses (MARK4; compound concentrations:100 nM and 1000 nM (sheet 'Lestaurtinib' of Supplementary Table 1),run:Lestaurtinib_02624_R3,Plate:MR020): 78.4 nM
